Assay [1] can be described thus: qHTS for Inhibitors of Plasmodium falciparum (DD2) proliferation (AID 504314). An outline of the steps:
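SYBR Green DNA-fluorescence growth assay: infected RBCs at 0.3% parasitemia, 2.5% hematocrit, 72 h compound exposure, 37C, 5% CO2; overnight lysis with dye at RT; normalized to 0.29 uM artemisinin and vehicle.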
For orientation: qHTS replaces the single test concentration by a dilution series.

A short description of assay [2]: qHTS for Inhibitors of Plasmodium falciparum (GB4) proliferation (AID 504315). Further: nearly all actives have a fitted effect of over 50% in size. The method in brief:
(§1)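 Parasite growth measured as SYBR Green DNA fluorescence (ex 485, em 535 nm) after overnight lysis following 72 h culture at 37 °C, 0.3% parasitemia, 2.5% hematocrit. Values normalized against DMSO and 0.29 uM artemisinin controls, with plate-stack correction.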

Assay [3] is described as follows: qHTS for Inhibitors of Plasmodium falciparum (7G8) proliferation (AID 504316). Further: nearly all actives have a fitted effect of over 65% in size. The method in brief: as §1
Assay [4] in a line: qHTS for Inhibitors of Plasmodium falciparum (HB3) proliferation (AID 504318). Further: nearly all actives have a fitted effect of over 60% in size. An outline of the steps: as §1
A short description of assay [5]: qHTS for Inhibitors of Plasmodium falciparum (CP250) proliferation (AID 504320). The method in brief: as §1

Experimental findings from PubChem BioAssay (NCATS) are described below.

Results filed as inconclusive are left out. The source made the active and inactive calls. The call rests on the fitted dose curve; in most records, active means well fitted curve in the direction sought with a large enough effect; inconclusive means small, poorly fitted or top-dose-only effect, or another doubt; inactive means no such curve, though single readings can be large; an effect the other way counts as inactive or inconclusive.
Potency means the concentration at half of the fitted maximal effect.

`COC/C=C/C1=CC2=CC(=O)C(C)(OC(=O)c3cnc4ccccc4n3)C(=O)C2=CN1CCc1c[nH]c2ccccc12` (stereo not given): the Potency result in assay [1], in assay [2], in assay [3], in assay [4] and in assay [5] was “inactive” each time.
In the case of `COC(=O)C1=C(C)N(Cc2ccccc2)C(=O)N[C@H]1c1cccc(F)c1`, the Potency result in assay [1], in assay [2], in assay [3], in assay [4] and in assay [5] was “inactive” each time.
`CC(C)CN1C=C2C(=O)C(C)(OC(=O)C3CCCC3)C(=O)C=C2C=C1c1ccsc1` (stereo not given): the Potency entry in assay [1], in assay [2], in assay [3], in assay [4] and in assay [5] was “inactive” each time.
For the molecule `CCCCc1nc2c(c3c1C[C@H](C)OC3)CN(C(=O)C1CC1)CC2`, the Potency entry in assay [1], in assay [2], in assay [3], in assay [4] and in assay [5] was “inactive” each time.
For the molecule `COC(=O)CCC(=O)OC1(C)C(=O)C2=CN(Cc3ccc4c(c3)OCO4)C(c3ccc(OC)cc3)=CC2=C(Br)C1=O` (stereo not given), the Potency result in assay [1], in assay [2], in assay [3], in assay [4] and in assay [5] was “inactive” each time.
As to `COC/C=C/C1=CC2=CC(=O)C(C)(OC(=O)c3cnc4ccccc4n3)C(=O)C2=CN1CC(C)C` (stereo not given), the Potency result in assay [1], in assay [2], in assay [3], in assay [4] and in assay [5] was “inactive” in each case.
`O=C1c2cc(Br)ccc2O[C@@H](c2ccc3c(c2)OCO3)[C@@H]1O`: the Potency result in assay [1], in assay [2], in assay [3], in assay [4] and in assay [5] was “inactive” each time.
For the molecule `CCN1C(=O)N[C@@H](c2ccc(Br)cc2)C(C(C)=O)=C1C`, the Potency entry in assay [1], in assay [2], in assay [3], in assay [4] and in assay [5] was “inactive” in each case.
Turning to `COC(=O)CCC(=O)OC1(C)C(=O)C2=CN(CC(C)C)C(c3ccc(OC)cc3)=CC2=C(Br)C1=O` (stereo not given), the Potency entry in assay [1], in assay [2], in assay [3], in assay [4] and in assay [5] was “inactive” in each case.
Turning to `CCC(=O)OC1(C)C(=O)C=C2C=C(CCCCNC(=O)OC(C)(C)C)OC=C2C1=O` (stereo not given), the Potency entry in assay [1], in assay [2], in assay [3], in assay [4] and in assay [5] was “inactive” each time.
Turning to `CCCCC1=CC2=C(c3ccco3)C(=O)C(C)(OC(=O)c3ccc(OC)cc3)C(=O)C2=CN1CC(C)C` (stereo not given), the Potency entry in assay [1], in assay [2], in assay [3], in assay [4] and in assay [5] was “inactive” in each case.
`CCCC[C@]12Cc3c(ccc4ccccc34)[C@H](O1)C1=C(O2)C(=O)c2ccccc2C1=O`: the Potency in assay [1] is 1690 nM (active); in assay [2] it was 1690 nM (active); in assay [3] it was 1510 nM (active); in assay [4], 1510 nM (active).
For `COC(=O)C1=C(C(=O)OC)[C@@H]2N(C)c3ccccc3[C@@]23C[C@@H](C(=O)OC)N=C3N1`, the Potency entry in assay [1], in assay [2], in assay [3], in assay [4] and in assay [5] was “inactive” each time.
For the molecule `C=CCN1c2ccccc2[C@]23C[C@@H](C(=O)OC)N(S(=O)(=O)c4ccc([N+](=O)[O-])cc4)C2=NC(C(=O)OC)=C(C(=O)OC)[C@H]13`, the Potency entry in assay [1] is “inactive”. For the same molecule, the Potency is 1510 nM (active) in assay [2] and 1690 nM (active) in assay [3].
Take `CC(CCN1CCCc2nc(C)c(C)cc21)=NO[C@H](C)c1cn([C@@H]2COC[C@@H]2O)nn1`: the Potency result in assay [1], in assay [2], in assay [3] and in assay [4] was “inactive” each time.
Regarding `C[C@H]1Cc2c(-c3ccccc3)nc3c(c2CO1)CN(S(=O)(=O)c1ccc(C#N)cc1)CC3`, the Potency result in assay [1], in assay [2], in assay [3], in assay [4] and in assay [5] was “inactive” in each case.
Regarding `COC(=O)C1=C(C(=O)OC)[C@@H]2Nc3ccccc3[C@@]23C[C@@H](C(=O)OC)N(S(=O)(=O)c2ccc(C)cc2)C3=N1`, the Potency result in assay [1], in assay [2], in assay [3], in assay [4] and in assay [5] was “inactive” each time.
In the case of `CC[C@@H](C)CN1C(=O)N[C@@H](c2ccccc2)C(C(=O)OC)=C1C`, the Potency entry in assay [1], in assay [2], in assay [3] and in assay [4] was “inactive” in each case.
`COC(=O)CCCC1=CC2=CC(=O)C(C)(OC(=O)c3cccs3)C(=O)C2=CN1c1ccc(CO)cc1` (stereo not given): the Potency result in assay [1], in assay [2], in assay [3], in assay [4] and in assay [5] was “inactive” throughout.
For `CCN1C(=O)N[C@@H](c2cccc(F)c2)C(C(=O)OC)=C1C`, the Potency entry in assay [1], in assay [2], in assay [3], in assay [4] and in assay [5] was “inactive” in each case.
With `COc1ccc(-c2nc3c(c4c2C[C@H](c2ccccc2)OC4)CN(C(=O)NCCc2c[nH]c4ccccc24)CC3)c(C)c1`, the Potency result in assay [1], in assay [2], in assay [3], in assay [4] and in assay [5] was “inactive” each time.
Regarding `CC[C@H](C)[C@@H](NC(=O)O[C@@H]1C(=O)c2cc(Br)ccc2O[C@H]1c1cccc(OC)c1)C(=O)OC`, the Potency entry in assay [1], in assay [2], in assay [3], in assay [4] and in assay [5] was “inactive” each time.
As for `CC(C)C(=O)N[C@@H]1CCCN1C(=O)C=Cc1ccccc1`, the Potency result in assay [1], in assay [2], in assay [3], in assay [4] and in assay [5] was “inactive” in each case.
Consider `C=CCOC(=O)N[C@H](C(C(=O)OC)=C(C)NCc1ccccc1)c1cccc(F)c1`, for which the Potency result in assay [1], in assay [2], in assay [3], in assay [4] and in assay [5] was “inactive” throughout.
As to `COC(=O)CCC(=O)OC1(C)C(=O)C=C2C=C(C3CC3)N(Cc3ccccc3)C=C2C1=O` (stereo not given), the Potency entry in assay [1], in assay [2], in assay [3], in assay [4] and in assay [5] was “inactive” throughout.
Turning to `COC(=O)C1=C(C)N(Cc2ccccc2)C(=O)N[C@H]1c1cccs1`, the Potency entry in assay [1], in assay [2], in assay [3], in assay [4] and in assay [5] was “inactive” throughout.
With `COC(=O)C1=C(C(=O)OC)[C@@H]2N(C)c3ccccc3[C@@]23C[C@@H](CO)N(C(=O)C2CCC2)C3=N1`, the Potency entry in assay [1], in assay [2], in assay [3], in assay [4] and in assay [5] was “inactive” throughout.
For `CCN1C(=O)N[C@@H](c2ccccc2)C(C(=O)OC)=C1C`, the Potency result in assay [1], in assay [2], in assay [3], in assay [4] and in assay [5] was “inactive” in each case.
Turning to `C[C@H]1Cc2c(-c3ccccc3)nc3c(c2CO1)CN(C(=O)C1CCCCC1)CC3`, the Potency entry in assay [1], in assay [2], in assay [3], in assay [4] and in assay [5] was “inactive” in each case.
For the molecule `CC1(C)O[C@@H](C(O)(c2cc(F)c(F)c(F)c2)c2cc(F)c(F)c(F)c2)[C@H](C(O)(c2cc(F)c(F)c(F)c2)c2cc(F)c(F)c(F)c2)O1`, the Potency in assay [1] was 671 nM (active); in assay [2] it was 953 nM (active); in assay [3], 379 nM (active); in assay [4], 536 nM (active); in assay [5], 849 nM (active).
As for `C=CCN1c2ccccc2[C@]23C[C@@H](C(=O)OC)N(C(=O)c4ccco4)C2=NC(C(=O)OC)=C(C(=O)OC)[C@H]13`, the Potency result in assay [1], in assay [2], in assay [3], in assay [4] and in assay [5] was “inactive” each time.
`CCN1C(=O)N[C@@H](c2ccco2)C(C(=O)OC)=C1C`: the Potency result in assay [1], in assay [2], in assay [3], in assay [4] and in assay [5] was “inactive” each time.
For the molecule `CC1(OC(=O)c2ccc(Cl)nc2)C(=O)C=C2C=C(C3CC3)OC=C2C1=O` (stereo not given), the Potency result in assay [1], in assay [2], in assay [3], in assay [4] and in assay [5] was “inactive” each time.
Take `COC(=O)CCCC1=CC2=C(c3ccccc3)C(=O)C(C)(OC(=O)C3CCCC3)C(=O)C2=CN1C1CC1` (stereo not given): the Potency result in assay [1], in assay [2], in assay [3], in assay [4] and in assay [5] was “inactive” throughout.
Consider `C=CCN1C=C2C(=O)C(C)(OC(=O)C3CCCC3)C(=O)C(c3ccccc3)=C2C=C1CCCC(=O)OC` (stereo not given), for which the Potency entry in assay [1], in assay [2], in assay [3], in assay [4] and in assay [5] was “inactive” throughout.
In the case of `CCN1C(=O)N[C@@H](CCc2ccccc2)C(C(C)=O)=C1C`, the Potency result in assay [1], in assay [2], in assay [3], in assay [4] and in assay [5] was “inactive” in each case.
Turning to `CCN1C(=O)N[C@H](c2ccccc2)C(C(C)=O)=C1C`, the Potency entry in assay [1], in assay [2], in assay [3], in assay [4] and in assay [5] was “inactive” each time.
Turning to `CCCCc1nc2c(c3c1C[C@H](C)OC3)CN(C(=O)NCc1ccco1)CC2`, the Potency result in assay [1], in assay [2], in assay [3], in assay [4] and in assay [5] was “inactive” each time.
For the molecule `CCOC(=O)CN1C(=O)NC(c2cccc(C(F)(F)F)c2)C(C(C)=O)=C1C` (stereo not given), the Potency entry in assay [1], in assay [2], in assay [3], in assay [4] and in assay [5] was “inactive” each time.
With `CCOC(=O)CN1C(=O)N[C@@H](c2ccc(Br)cc2)C(C(=O)OC)=C1C`, the Potency result in assay [1], in assay [2], in assay [3], in assay [4] and in assay [5] was “inactive” throughout.
Consider `CC(C)OCCCN1C=C2C(=O)C(C)(OC(=O)CCc3ccccc3)C(=O)C=C2C=C1c1ccc(C#N)cc1` (stereo not given), for which the Potency entry in assay [1], in assay [2], in assay [3], in assay [4] and in assay [5] was “inactive” in each case.
For `CC#CCN1c2ccccc2[C@]23C[C@@H](C(=O)OC)N=C2NC(C(=O)OC)=C(C(=O)OC)[C@H]13`, the Potency entry in assay [1], in assay [2], in assay [3], in assay [4] and in assay [5] was “inactive” throughout.
`COC(=O)C1=C(C(=O)OC)[C@@H]2Nc3ccccc3[C@@]23C[C@@H](C(=O)OC)N(C(=O)NC2CCCC2)C3=N1`: the Potency entry in assay [1], in assay [2], in assay [3], in assay [4] and in assay [5] was “inactive” throughout.
